The entries come from a sample that favours hits as a whole.
ST2 IL33 inh: blocks human ST2 binding to IL-33 | Q01638 | AlphaLISA ST2-Fc/biotin-IL-33 interaction, 1 h | inhibition, % for hits at 17 µM | hit rate 2.3% among 78,000 | AID 1259354; in the data active = inhibition above about 30%
Target sequence (Q01638 whole entry, looked up): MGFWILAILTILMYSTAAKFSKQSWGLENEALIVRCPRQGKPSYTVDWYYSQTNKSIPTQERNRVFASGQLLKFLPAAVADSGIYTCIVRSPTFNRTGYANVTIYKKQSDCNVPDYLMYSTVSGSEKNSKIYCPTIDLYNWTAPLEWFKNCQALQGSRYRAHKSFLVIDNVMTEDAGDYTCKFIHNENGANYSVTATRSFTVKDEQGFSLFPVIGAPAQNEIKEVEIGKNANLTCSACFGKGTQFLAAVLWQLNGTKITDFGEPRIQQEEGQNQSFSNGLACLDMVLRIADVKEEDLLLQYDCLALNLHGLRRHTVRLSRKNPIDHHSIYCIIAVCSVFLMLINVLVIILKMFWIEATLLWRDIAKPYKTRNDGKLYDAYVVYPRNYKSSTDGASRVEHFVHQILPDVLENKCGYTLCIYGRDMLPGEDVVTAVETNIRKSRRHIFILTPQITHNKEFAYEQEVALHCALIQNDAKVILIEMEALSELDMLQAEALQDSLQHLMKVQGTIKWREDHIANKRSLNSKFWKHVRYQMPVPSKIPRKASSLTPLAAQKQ
* = called active by the depositor; i = inactive; ! = a repeat was not active.

SMILES	ST2 IL33 inh
CN1C(=O)N(CCCc2ccncc2)C(=O)C12CCN(Cc1ccsc1)CC2	i
O=[N+]([O-])c1ccc(N2CCN(CCO)CC2)cc1	i
CC1=NN(c2ccc(Cl)c(Cl)c2)C(=O)/C1=C/c1ccc(C)c([N+](=O)[O-])c1	i
O=[N+]([O-])c1cc(C=Nc2ccc(-c3nc4ncccc4o3)cc2)ccc1Cl	i
O=C(CSc1nnc2c(n1)[nH]c1ccccc12)NCCc1ccccc1	i
NC(=O)c1ccccc1NC(=O)CCC1CCCCC1	i
COc1ccc(-c2ncnn2-c2sc3c(c2C#N)CCCCC3)cc1OC	44%*
O=C(Nc1ccccc1)Nc1cccc([N+](=O)[O-])c1	i
O=[N+]([O-])c1cc2c(cc1CN1CCCCCC1)OCO2	i
COc1ccccc1/C=C/C1=NC(=C\c2ccc(Cl)cc2Cl)/C(=O)O1	i
Cc1nc(CN(C)Cc2cccn2S(=O)(=O)c2ccccc2)no1	i
COc1ccccc1N1C(=O)CC(N2CCN(c3ccc(F)cc3)CC2)C1=O (stereo not given)	i
O=C(CO)n1c2ccccc2c2ccccc21	i
Cc1nc2sc(C(c3ccccc3)N3CCC(C(N)=O)CC3)c(O)n2n1 (stereo not given)	i
O=C1C(=Cc2ccc(Br)o2)C(=O)c2ccccc21	52%*
Cc1ccc(N=Cc2cccc(C(=O)O)c2O)cc1	i
O=C(NCc1cccs1)c1cc(-c2ccc(F)cc2)on1	i
CCCCCN=Cc1sc2ccc(OCC)cc2c1O	33%*
O=C1N=c2ccc(Cl)cc2=C1c1sc(Nc2ccc(Cl)cc2)nc1O	44%*
CC(C)C(Nc1ccc(C(F)(F)F)cc1[N+](=O)[O-])C(=O)O (stereo not given)	i
Cc1ccccc1Cn1c(C(C)NC(=O)c2cccs2)nc2ccccc21 (stereo not given)	i
CCOc1ccc(-c2nnc3cccc(Cl)n23)cc1OC	41%*
CC(C)c1ccc(S(=O)(=O)N2CCN(c3cc(-c4cccc(F)c4)ncn3)CC2)cc1	i
COc1ccc(S(=O)(=O)Nc2ccccc2C)cc1	i
CCOc1cc(C2Nc3ccccc3-c3nnc(SC)nc3O2)cc(Cl)c1O (stereo not given)	i
SMILES	ST2 IL33 inh
CCc1nc2oc(C(=O)c3ccccc3)c(N)c2c2c1COC(C)(C)C2	40%*!
Oc1oc(-c2ccc(Br)cc2)nc1C=Nc1ccccn1	i
COc1ccc(NC(=O)c2coc(=O)c3ccccc23)c(OC)c1	i
Cc1cc(NC(=O)c2ccc3c(c2)OCO3)nc2c1c(=O)oc1ccccc12	i
Cc1c(NC(=O)CN2C(=O)c3cccc([N+](=O)[O-])c3C2=O)c(=O)n(-c2ccccc2)n1C	i
COc1ccccc1C1C(C#N)=C(C(=C=[N-])C#N)NC(O)(C2CC2)C1[n+]1ccc(C)cc1 (stereo not given)	i
O=C1CC(c2ccc3c(c2)OCCO3)Oc2ccc(Br)cc21 (stereo not given)	i
COc1ccc(/C=C(\C#N)c2ccc([N+](=O)[O-])cc2)c(OC)c1	48%*
CC(C)N1CCC[C@H]1c1nc(-c2ccc(-n3ccnc3)nc2)no1	35%*
O=[N+]([O-])c1cc(CN2CCCCC2)ccc1O	i
Cc1cc(F)ccc1NC(=O)CNCCCC1CCOC1 (stereo not given)	i
CN(C(=O)c1ccc2[nH]c(=O)[nH]c2c1)C1Cc2ccccc2C1	i
CCOC(=O)CSc1nc2c([nH]c3ccccc32)c(=O)n1-c1cccc(OC)c1	i
O=Cc1ccc(S(=O)(=O)c2ccc(Cl)cc2)cc1	i
COc1ccc(-c2nccn2-c2ccccc2CCO)cc1C	i
O=c1c2ccccc2ncn1CCCCOc1ccc(Cl)cc1Br	i
CC1(NC(=O)Nc2cccc([N+](=O)[O-])c2)CCS(=O)(=O)C1 (stereo not given)	i
O=C(c1cc2c(=O)oc3ccccc3c2s1)N1CCCCCC1	i
N#C/C(=C\Nc1cccc(C(F)(F)F)c1)c1nc(-c2cc3ccccc3oc2=O)cs1	i
C/C(=C\c1ccccc1)CN1[C@@H]2CC[C@H]1CN(C)C(=O)C2	i
COc1ccc(Nc2nc(-c3cccc([N+](=O)[O-])c3)cs2)cc1	38%*
COc1ccc(C2=NN(S(=O)(=O)c3ccccc3)C(c3ccc(C)cc3)C2)cc1OC (stereo not given)	i
CCNC(=O)c1ccccc1-c1ccc(F)c(CO)c1	i
c1ccc(-c2nc3sccn3c2Nc2ccc3c(c2)OCCO3)cc1	i
